The results in this text go back to PubChem BioAssay (NCI).

Common to all, as to test: NCI-60 one-dose screen, 48 h (100 = growth as untreated, 0 = no growth, -100 = all killed)
Details in all cases: 10 µM unless noted

Assay [1] relates to NCI-H23 lung.
Assay [2] concerns NCI-H322M lung.
Assay [3] deals with HOP-62 NSCLC.
The test system of assay [4] is NCI-H460 lung.
Assay [5] has as its system HOP-92 NSCLC.
The test system of assay [6] is NCI-H522 lung.
Assay [7] concerns A549/ATCC NSCLC.
The subject of assay [8] is 786-0 renal.
For assay [9], the system named is COLO 205 colon.

Molecules are shown by their SMILES. The panel holds about 83,000 compounds, 20% with a hit somewhere; the sample as a whole holds those more often.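 Negative percent growth values reflect cell death: -40 means 40% of the cells present at the start died, and -100 means all died.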 Unmarked numbers belong to inactive results. Active and inactive are the calls of the source. Rule for the calls: active = growth percent below 10; inactive = the rest.

For the compound `CC(=O)O[C@H](C[C@H](C(C)C)N(C)C(=O)[C@@H](NC(=O)[C@H]1CCCCN1C)C(C)(C)C)c1nc(C(=O)N[C@@H](Cc2ccccc2)C[C@H](C)C(=O)O)cs1`, the growth in assay [1] is 37.8%; in [2] it was 41.8%; in assay [3], 19.7%; in [4], 4.25% (active); in assay [5] it was 35.3%; in assay [6] it was -24.7% (active). Besides, the growth in [7] was 9.66% (active); in [8], 11.1%; in [9], -59.1% (active).

As for `COc1ccc(/C=C\c2cc(OC)c(OC)c(OC)c2)c(NS(=O)(=O)c2ccc(Cl)cc2)c1O`, the growth was 21.8% in assay [1]; 40.8% in assay [2]; 49.8% in assay [3]; 8.23% (active) in [4]; 48.3% in [5]; -36% (active) in assay [6]. In addition, the growth was 16.7% in assay [7], 25.5% in assay [8] and 20.9% in [9].

For the compound `CN1CC(=O)N(O)C1(C)c1cccnc1` (centres undefined), the growth in [1] was 104%; in assay [2], 98.7%; in assay [3], 95.6%; in assay [4], 105%; in assay [5], 116%; in [6], 95.2%. Further, the growth was 101% in assay [7], 99.5% in assay [8] and 111% in assay [9].

Consider `COC(=O)[C@@H](C)C[C@H](Cc1ccccc1)NC(=O)c1csc([C@@H](C[C@H](C(C)C)N(C)C(=O)[C@@H](NC(=O)[C@H]2CCCCN2C)c2ccc(F)cc2)OC(C)=O)n1`, for which the growth in [1] was 25.6%; in assay [2], 37.4%; in [3], 3.87% (active); in [4], 3.62% (active); in assay [5], 4.81% (active); in assay [6] it was -2.85% (active). In addition, the growth was 13.9% in assay [7], 15.7% in assay [8] and -53.8% (active) in assay [9].

Regarding `COc1ccc2c(c1)c(-c1nc(-c3cn(C)c4ncccc34)cs1)cn2CCCCN1CCCCC1`, the growth in [1] was 15.3%; in [2], -31.4% (active); in assay [3] it was -78.5% (active); in assay [4] it was -61.2% (active); in assay [5], 50.3%; in [6], -61.7% (active). Also, the growth was -56.4% (active) in assay [7], -90.8% (active) in assay [8] and -71.7% (active) in assay [9].

Consider `O=[N+]([O-])c1cc(I)cc([N+](=O)[O-])c1`, for which the growth in assay [1] is 95.9%; in assay [2] it was 111%; in assay [4], 111%; in [5], 131%; in assay [6], 85.5%; in [7], 99.5%. Further, the growth in assay [8] is 112%; in assay [9], 111%.

Regarding `CC(=O)OCc1cc[c]([Hg][Cl])o1`, the growth in [1] is 58.8%; in assay [2], 98.7%; in assay [3] it was 91.4%; in [4], 84.9%; in assay [5], 53.8%; in assay [6], -53.6% (active). The figures for the growth in [7], in assay [8] and in assay [9] were 73.9%, 24.5% and -1.94% (active), respectively.

With `Fc1c[c-]c(-c2ccccn2)c(F)c1.[CH3-].[Pt+2].c1ccc([PH+](c2ccccc2)c2ccccn2)cc1`, the growth in [1] is 0.331% (active); in assay [2], 19.4%; in assay [3] it was 22.3%; in [4] it was 3.22% (active); in assay [5], -25.6% (active); in assay [6] it was -37.9% (active). In addition, the values for the growth in assay [7], in [8] and in assay [9] were 11.5%, -1.65% (active) and -31.5% (active), respectively.

With `COC(=O)[C@@H](C)C[C@H](Cc1ccccc1)NC(=O)c1csc([C@@H](C[C@H](C(C)C)N(C)C(=O)[C@@H](NC(=O)C23CC(NC(C)=O)(C2)C3)C2CC2)OC(C)=O)n1`, the growth was 60.2% in [1]; 105% in assay [2]; 67.9% in assay [3]; 36.6% in assay [4]; 38.5% in assay [5]; 2.4% (active) in assay [6]. The growth in assay [7] was 93.5%; in assay [8], 65%; in [9], 32.5%.

Consider `CCOC(=O)c1c(C)n(Cc2ccccc2)c2cc(CN(C)C)c(O)cc12`, for which the growth is 57.2% in [1]; 41.8% in assay [2]; 47.9% in [3]; 53.4% in assay [4]; 8.81% (active) in assay [5]; 77.9% in assay [6]. Moreover, the growth is 79.5% in assay [7], 57.8% in assay [8] and 58% in assay [9].

As for `CNC(=O)Oc1ccc(C(C)(C)C)cc1OC(=O)NC`, the growth in assay [1] was 100%; in [2], 112%; in assay [3], 88.7%; in assay [4], 102%; in [5], 95.2%; in assay [6] it was 84.8%. Further, the growth in [8] was 89.4%; in assay [9] it was 87%.

`Fc1ccc2c(c1)c(-c1nc(-c3c[nH]c4ncccc34)cs1)cn2CCCCN1CCCCC1`: the growth was -75.9% (active) in assay [1]; -47.9% (active) in assay [2]; -89.5% (active) in [3]; -80% (active) in assay [4]; -52.8% (active) in assay [5]; -87.2% (active) in assay [6]. The growth in assay [7] was -87.7% (active); in assay [8], -93.7% (active); in [9], -89.6% (active).

In the case of `Cc1ccccc1NC(=NCCCN1CC1)Nc1ccccc1C`, the growth in assay [1] was 97.7%; in assay [2] it was 97.6%; in assay [3], 119%; in [4], 81.7%; in [5], 77.2%; in assay [6], 84.9%. Further, the growth in assay [7] was 86.4%; in assay [8] it was 100%.

For `CN1CCC(O)(c2ccc(F)cc2)C(C(=O)c2ccc(F)cc2)C1` (centres undefined), the growth was 99.3% in assay [1]; 98.7% in assay [2]; 97.2% in assay [3]; 109% in assay [4]; 96.4% in assay [5]; 78.9% in assay [6]. Also, the growth in assay [7] is 101%; in assay [8], 102%; in assay [9] it was 115%.

In the case of `O=C1C(N2CC2)=C(N2CC2)C(=O)C(N2CC2)=C1N1CC1`, the growth is -70% (active) in [1]; 3.77% (active) in assay [2]; -17% (active) in assay [3]; -30.9% (active) in assay [4]; 41.4% in [5]; -53.3% (active) in assay [6]. For the same compound, the growth in [7] was 6.45% (active); in assay [8], -76.2% (active); in [9], -100% (active).

Turning to `CC1(C)CN1P(=O)(N1CC1(C)C)N1CC1(C)C` (centres undefined), the growth in assay [1] is 105%; in assay [2] it was 111%; in [3], 102%; in [4], 112%; in [5], 103%; in assay [6] it was 104%. The growth in assay [7] is 91%; in [8], 109%; in assay [9], 107%.

For the compound `Clc1ccc(CSC(Cn2ccnc2)c2ccc(Cl)cc2Cl)cc1` (centres undefined), the growth was 27.1% in [1]; 63.3% in assay [2]; 52.6% in [3]; 23.2% in assay [4]; -4.58% (active) in [5]; 34.6% in assay [6]. Besides, the growth is 27.5% in assay [7], 34.2% in assay [8] and -55.2% (active) in assay [9].

`COc1cc(C=C2c3ccccc3C(=O)c3ccccc32)ccc1OCCCCOc1cc2c(cc1OC)C(=O)N1CCCC1C=N2` (centres undefined): the growth is -52.7% (active) in assay [1]; 13.3% in assay [2]; -62.5% (active) in [3]; -77% (active) in [4]; -59.4% (active) in assay [5]; -53.1% (active) in [6]. Further, the growth in assay [7] was -37.8% (active); in assay [8] it was -100% (active); in [9] it was -93.9% (active).
